Assay outcomes from PubChem.
Pol kappa inh – blocks human DNA polymerase kappa activity | Q9UBT6 | purified Pol kappa, fluorescent DNA synthesis assay, 10 min | AID 588579 | Potency, µM (titrated, usually from 107 µM), for the others: top-dose activity, negative = inhibition, hits mostly inhibitors | 400,000 tested, 0.53% active; further: on the % scale 0 is the no-effect control and ±100 the full control effect
Target sequence (Q9UBT6 whole entry, looked up): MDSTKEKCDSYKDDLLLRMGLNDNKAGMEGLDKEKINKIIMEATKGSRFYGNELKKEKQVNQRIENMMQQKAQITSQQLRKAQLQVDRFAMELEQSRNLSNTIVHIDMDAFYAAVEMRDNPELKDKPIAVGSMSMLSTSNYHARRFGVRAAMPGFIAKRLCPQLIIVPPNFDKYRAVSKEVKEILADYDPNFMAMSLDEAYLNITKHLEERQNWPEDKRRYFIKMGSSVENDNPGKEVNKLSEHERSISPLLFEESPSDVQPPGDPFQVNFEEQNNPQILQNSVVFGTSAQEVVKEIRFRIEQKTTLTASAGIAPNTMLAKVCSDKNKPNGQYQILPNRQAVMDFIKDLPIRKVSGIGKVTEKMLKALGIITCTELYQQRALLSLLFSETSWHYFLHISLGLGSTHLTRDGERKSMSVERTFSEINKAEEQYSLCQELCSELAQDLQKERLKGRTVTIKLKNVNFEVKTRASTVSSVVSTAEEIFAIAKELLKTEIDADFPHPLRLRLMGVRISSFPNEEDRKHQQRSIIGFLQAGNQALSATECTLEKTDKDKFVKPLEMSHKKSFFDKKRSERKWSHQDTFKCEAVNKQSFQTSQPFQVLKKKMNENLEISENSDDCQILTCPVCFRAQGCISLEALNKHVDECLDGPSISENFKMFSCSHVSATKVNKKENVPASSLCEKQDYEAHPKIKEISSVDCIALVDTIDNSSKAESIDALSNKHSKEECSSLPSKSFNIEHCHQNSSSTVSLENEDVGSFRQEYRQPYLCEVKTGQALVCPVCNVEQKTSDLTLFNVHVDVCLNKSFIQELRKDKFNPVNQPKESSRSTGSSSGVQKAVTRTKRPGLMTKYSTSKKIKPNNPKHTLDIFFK
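Activity was followed as the change in fluorescence between reads at 0 and 10 min after starting the reaction with 50 nM substrate. Beforehand, 10 nM polymerase had been preincubated with compound for 15 min at room temperature.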
TDP1 inh – blocks human tyrosyl-DNA phosphodiesterase 1; Q9NUW8; recombinant TDP1, AlphaScreen DNA substrate cleavage; Potency, µM (titrated, usually from 130 µM), inactives show top-dose activity change, negative = inhibition, actives largely listed as inhibitors; 350,000 tested, 0.28% active; further: on the % scale 0 is the no-effect control and ±100 the full control effect; nearly all actives have a fitted effect of over 40% in size
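Here, a 5' biotin and 3' phosphotyrosine-FITC DNA oligonucleotide reports Tdp1 activity: intact substrate bridges AlphaScreen beads, while cleavage leaves a 3' phosphate and drops signal. All incubations at room temperature.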
FEN1 inh-1 – human FEN1 inhibition; AID 588795; Recombinant FEN1 flap cleavage, fluorescence, 15 min; Potency, µM (top dose mostly 114 µM), without a hit: top-dose activity change, negative = inhibition, actives largely listed as inhibitors; 390,000 tested, 0.35% active; further: on the % scale 0 is the no-effect control and ±100 the full control effect; nearly all actives have a fitted effect of over 65% in size
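Recombinant FEN1 (10 nM) was preincubated with pin-transferred compounds for 15 min at room temperature, then flap DNA substrate (50 nM final) was added. Plates were read at 0 and 15 min, and normalized concentration–response data were fitted to a four-parameter Hill equation.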
POLH inh – DNA polymerase eta (human) inhibition; AID 588591; Potency, µM (series often up to 114 µM), without a hit: at the highest dose activity change, negative = inhibition, actives largely listed as inhibitors; Q9Y253; 390,000 tested, 1.2% active; recombinant Pol eta, fluorescent DNA replication assay; further: on the % scale 0 is the no-effect control and ±100 the full control effect
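Pol eta at 10 nM preincubated with compounds 15 min at room temperature; reaction started with fluorescent substrate (50 nM final) and read kinetically at 0 and 10 min.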
POLB inh – DNA polymerase beta (human) inhibition. Potency, µM (series often up to 114 µM), for the others: at the top dose activity change, negative = inhibition, actives largely listed as inhibitors. 340,000 tested, 1.3% active. P06746. Pol beta primer extension/strand displacement, fluorescence kinetic. AID 485314; further: on the % scale 0 is the no-effect control and ±100 the full control effect
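Kinetic readout of DNA synthesis with strand displacement by Pol beta. Compound and 10 nM enzyme sit 15 min at room temperature; 50 nM substrate starts the reaction, read immediately and at 10 min.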
POLI inh – DNA polymerase iota (human) inhibition; Pol iota fluorescent replication assay, 10 min; Potency, µM (doses to about 115 µM), for the others: top-dose activity, negative = inhibition, usual class: inhibitors; 390,000 tested, 1% active; AID 588590
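Fluorescent replication assay read twice, at 0 min and 10 min after adding 50 nM (final) substrate. Enzyme (10 nM) and compounds were first incubated 15 min at room temperature; enzyme-free buffer wells were negative controls.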
FEN1 inh-2 – FEN1 inhibition, cherry-pick retest; 880 tested, 79% active; shares compounds with FEN1 inh-1; FEN1 flap cleavage, TAMRA/BHQ2 fluorogenic DNA substrate; Potency, µM, usual class: inhibitors; further: nearly all actives have a fitted effect of over 60% in size
* hit, by the source's call; ? = inconclusive; . = not tested or not shown; [ ] = another dose, or the depositor's remark. The list is not random: actives were taken first. Their share in the collection is about 2.4%. The call rests on the fitted dose curve; in most records, active means well fitted curve in the direction sought with a large enough effect; inconclusive means small, poorly fitted or top-dose-only effect, or another doubt; inactive means no such curve, though single readings can be large; an effect the other way counts as inactive or inconclusive. Potency means the concentration at half of the fitted maximal effect.

SMILES	Pol kappa inh	TDP1 inh	FEN1 inh-1	POLH inh	POLB inh	POLI inh	FEN1 inh-2
CC1=NOC2(C1)N(C)c1ccccc1C2(C)C (stereo not given)	-2.2%	-2.1%	-18.0%	4.0%	9.5%	18.8%	.
O=C(CN1C(=O)c2ccc([N+](=O)[O-])cc2C1=O)NCc1ccco1	-2.2%	0.0%	-9.5%	-14.4%	30.3%	162.6%	.
COc1ccc2[nH]cc(CCNc3ncnc4ccc(-c5cccnc5)cc34)c2c1	-0.1%[60.1 µM]	.	.	.	.	.	.
CCN(CC)CC(=O)c1c(C)n(C)c2ccc(OC)cc12	2.0%	.	1.1%	.	.	?	.
CC(O)COCC1OC2OC3C(COCC(C)O)OC(OC4C(COCC(C)O)OC(OC5C(COCC(C)O)OC(OC6C(COCC(C)O)OC(OC7C(COCC(C)O)OC(OC8C(COCC(C)O)OC(OC1C(OCC(C)O)C2OCC(C)O)C(OCC(C)O)C8OCC(C)O)C(OCC(C)O)C7OCC(C)O)C(OCC(C)O)C6OCC(C)O)C(OCC(C)O)C5OCC(C)O)C(OCC(C)O)C4OCC(C)O)C(OCC(C)O)C3OCC(C)O (stereo not given)	0.7%	.	15.1%	.	.	2.3%	.
C(=N\Nc1nc(-c2ccccc2)cs1)/c1cccnc1	-9.4%	5.3%	2.4%	-20.4%	0.6%	-9.8%	.
CCOc1cc(/C=C2\C(=O)N(CCC#N)N=C2C)ccc1OCC(N)=O	-2.9%	5.0%	-4.6%	-17.2%	5.8%	?	?
CCOc1ccc(NC(=O)c2cc3nc(-c4ccc(OC)cc4)cc(C(F)(F)F)n3n2)cc1	5.3%	-0.6%	-2.2%	-16.1%	4.1%	30.7%	.
CC1=CC(c2ccccc2)n2nc(N3C(=O)CCC3=O)nc2N1 (stereo not given)	-8.0%	0.0%	7.1%	-6.7%	9.3%	20.9%	.
Cc1csc(CNc2ncnc3ccc(-c4ccc5c(c4)OCO5)cc23)n1	.	0.1%	.	.	.	.	.
CN(C)c1ccc(-c2nn3c(-c4cc(-c5ccccc5)n[nH]4)nnc3s2)cc1	-7.6%	-0.7%	1.7%	.	.	3.3%	.
Oc1ccc(Nc2nc(N3CCCC3)c3ccccc3n2)cc1	?	6.7%	50.1µM*	-4.5%	44.7µM*	?	33.8*
CN1C=C/C(=C\c2cc[n+](C)c3ccccc23)c2ccccc21	1.2%	7.4%	28.2µM*	-30.0%	?	11.5%	8.49*
O=C(Cc1ccc(-c2ccccc2)cc1)NO	-18.9%	.	3.3%	.	.	47.1%	.
O=c1c2ccccc2c(/C=N/NS(=O)(=O)c2ccccc2)c(O)n1-c1ccccn1	-22.5%	2.7%	-4.0%	5.9%	33.1%	?	?
C/C=C(\C)C(=O)NCCN1C2=NC[C@@H](Cc3ccccc3)N2C[C@@H]1Cc1ccc(OC)cc1	-3.2%	.	1.7%	-10.8%	.	8.0%	.
COc1ccc(-c2ccc3ncnc(NCCc4cnc[nH]4)c3c2)cc1OC	.	.	.	.	.	.	30.1*
Nc1c(Cl)cc(-c2[nH]c3cc(C(=O)NCCO)ccc3c(=O)c2O)cc1Cl	-5.6%	.	17.8µM*	?	-5.2%	?	30.1*
COc1cc(/C=C2\SC(=S)N(Nc3ccccc3)C2=O)ccc1O	-31.3%	0.0%	?	?	11.2µM*	50.1µM*	84.9*
O=C(Cc1ccc(OCCCCc2ccccc2)cc1)NO	-25.2%	.	?	.	.	21.3%	.
N#Cc1nc(Cc2ccccc2)oc1NCc1cccnc1	-2.7%	4.9%	-11.2%	-5.0%	18.9%	14.1%	.
Cc1ccccc1NC(=O)Cc1nc(COC(=O)c2ccc(NC(N)=O)cc2)cs1	-10.3%	1.4%	9.5%	?	.	35.8%	.
Cc1ccc2[nH]c(=O)c(CN(CCCO)Cc3nnnn3Cc3ccccc3)cc2c1	-3.3%	1.7%	-19.6%	.	.	-16.5%	.
COc1cc(/C=C2\SC(=S)N(C(Cc3ccccc3)C(=O)O)C2=O)ccc1O (stereo not given)	?	2.7%	?	?	50.1µM*	?	?
CC(=O)N1CCOc2cc(S(=O)(=O)Nc3cc(C(F)(F)F)ccc3Cl)c(C)cc21	5.7%	0.0%	14.8%	-16.0%	?	32.8%	.
SMILES	Pol kappa inh	TDP1 inh	FEN1 inh-1	POLH inh	POLB inh	POLI inh	FEN1 inh-2
CCn1cc(C(=O)NC(C)C)c(=O)c2cc(F)c(N3CCN(C(=O)c4ccco4)CC3)cc21	1.6%	4.0%	14.4%	-9.5%	11.1%	-0.3%	.
CC(=O)c1ccc(NC(=O)c2cnn3c2NC(=C2CC2)C=C3C(F)F)cc1	3.4%	.	-12.8%	.	.	5.0%	.
c1ccc2c(c1)CC(N1CCCCC1)c1ccccc1N2 (stereo not given)	-18.7%	4.3%	-1.2%	-2.0%	-0.7%	-5.2%	.
COc1ccc(-c2c(-c3ccccc3)c(C(=O)C(=O)NCCCN(C)C)n3ccc4cc(OC)c(OC)cc4c23)cc1OC	?	.	39.8µM*	?	-40.8%	102.3%	33.8*
COC1=CC(=O)C(O)=C/C1=C\C=C\c1ccccc1	-19.3%[60.1 µM]	18.0%[56.1 µM]	.	.	.	.	.
CSc1nc2[nH]c(=O)n(O)c(=O)c2n1Cc1ccccc1	-14.5%	.	-104.8%	?	.	36.1%	0.0213*
CC(C)(C)/C(O)=C/c1nc2ccccc2oc1=O	0.0%	5.6%	20µM*	-5.8%	-17.9%	26.0%	30.1*
COc1cc(C(=O)NNC(=O)c2ccc(NC(C)=O)cc2)cc(OC)c1OC	6.3%	2.6%	-0.2%	-2.9%	4.9%	16.8%	.
CC[n+]1ccc(/C=C/c2ccc(N(C)C)cc2)c2ccccc21	?	6.1%	39.8µM*	?	44.7µM*	-28.8%	47.8*
Cc1ccc2c(c1)-c1c(cnn1CC(=O)N1CCN(c3ccccc3F)CC1)CO2	12.5%	-1.0%	-1.5%	-6.4%	18.4%	13.2%	.
O=C(COC(=O)c1ccc([N+](=O)[O-])o1)NCCc1ccccc1	-23.9%	-2.9%	?	79.4µM*	.	44.7µM*	9.53*
CC1CCCC(NC(=O)COC(=O)c2ccc([N+](=O)[O-])s2)C1C (stereo not given)	-18.7%	0.4%	-23.8%	?	.	89.1µM*	6.01*
O=C1C2C(C(=O)N1/N=C/c1cc([N+](=O)[O-])ccc1O)C1C=CC2C12CC2 (stereo not given)	-1.0%	-2.0%	-16.6%	8.3%	4.0%	-2.8%	.
CC(C)Nc1ccc(Nc2ccnc3cc4ccccc4cc23)cc1	?	10.6%	25.1µM*	-17.7%	14.1µM*	?	23.9*
c1ccc2c(c1)c1c(c3ccccc32)CN2CCCC2C1 (stereo not given)	-30.9%	.	17.8µM*	?	.	?	37.9*
CCN(CC)CCCC(C)n1c(-c2ccccc2)nc2c(NCCOC)nc(C)nc21 (stereo not given)	.	2.7%	.	.	.	.	.
CNc1nc(C#N)nc(Nc2ccccc2)n1	.	9.7%	.	.	.	.	.
